According to PubChem BioAssay AID485364 (National Center for Advancing Translational Sciences (NCATS), 2010):
Hit rate of the full screen: of about 360,000 compounds, about 11,000 (3.1%) were called active. Not shown: some 4% with an inconclusive outcome. The list comes from a sample in which actives are over-represented; it also holds similar structures and randomly drawn compounds. Unmarked numbers belong to inactive results. The call rests on the fitted dose curve; in most records, active means well fitted inhibition curve with a large enough effect; inconclusive means small, poorly fitted or top-dose-only effect; inactive means no such curve, though single readings can be large or run the other way.

The molecules below were run against Schistosoma mansoni thioredoxin glutathione reductase (TGR) (UniProt Q962Y6) (assay: qHTS Assay for the Inhibitors of Schistosoma Mansoni Peroxiredoxins). Details: purified TGR, DTNB reduction, TNB absorbance 405 nm; series mostly up to 114 µM; activity change, negative = inhibition: at the top concentration.
Description: Schistosomiasis is a major neglected tropical disease that currently affects over 200 million. It is caused by different species of flatworms, such as Schistosoma mansoni. Over the last century, drugs to treat the disease have evolved from potassium antimonyl tartrate, artemisinin, oxamniquine, to praziquantel, with praziquantel remaining the universally-used single drug of choice over the past three decades. However, transmission rates have changed little with praziquantel, and there is evidence for the development of drug resistant parasites. Because there is currently no suitable alternative therapy available, there is an urgent need to identify new targets and drugs for schistosomiasis treatment. Thioredoxin glutathione reductase (TGR), one uniquely positioned S. mansoni enzyme, has been identified as a major component of the worms' distinct and compressed antioxidant "firewall". TGR is a multifunctional enzyme that catalyzes the interconversion between reduced and oxidized forms of both glutathione (GSH) and thioredoxins, thus making it an attractive new antiparasitic target. Recently, a quantitative high-throughput screen of the NIH Molecular Libraries Small Molecule Repository (MLSMR, ~71K at the time of the screen in 2007) was performed using an assay that targeted both TGR and peroxiredoxin2 (Prx2, an H2O2-reducing enzymatic component of the S. mansoni redox "firewall") by following the decrease of NADPH fluorescence. […] Additional mechanistic link between exogenous NO donation and parasitic injury for the oxadiazole-2-oxide class of compounds was also expanded and better defined. Although the screen addressed both TGR and Prx2, the assay required post-screen target deconvolution for further characterization of the actives. In addition, the fluorescence assay was also subject to fluorescence interference from compound library members. We have developed a 1536-well-based kinetic HTS assay to address TGR alone. The assay followed the reduction of 5, 5'-dithiobis (2-nitrobenzoic acid) (DTNB) (Ellman's reagent) by NADPH and measured the increase in absorbance at 412 nm of the reaction product, TNB. […] This assay format can be used to screen the current MLSMR collection (with >300K compounds available) to find novel TGR inhibitors. Furoxan is a good choice to serve as a positive control in the primary HTS assay.
Three microliters of reagents (100 uM NADPH and 20 nM TGR or 100 uM NADPH as no-enzyme control) were dispensed into 1,536-well black clear-bottomed plates. Compounds (23 nL) were transferred via Kalypsys pin tool equipped with 1536-pin array (10 nL slotted pins, V&P Scientific, San Diego, CA). The plates were then be incubated for 15 min at room temperature, and 1 uL aliquot of 500 uM NADPH were added, immediately followed by a 1 uL aliquot of 15 mM DTNB to start the reaction. The plate was transferred to a ViewLux high-throughput CCD imager (Perkin-Elmer, Wellesley, MA) where kinetic measurements of the TNB absorbance were acquired using a 405 excitation filter. Throughout the screen, reagent bottles and all liquid lines were made light-tight to minimize reagent degradation. All screening operations were performed on a fully integrated robotic system (Kalypsys, San Diego, CA) containing one RX-130 and two RX-90 anthropomorphic robotic arms (Staubli, Duncan, SC). Library plates were screened starting from the lowest and proceeding to the highest concentration, and a "double-dipping" step of the highest concentration was required to access higher concentrations of compounds. Vehicle-only plates, with DMSO being pin-transferred to the entire column 5-48 compound area, were inserted uniformly at the beginning and the end of each library in order to monitor for and record any shifts in the background, which can be affected by reagent dispensers or loss in enzyme activity overtime. […]
Further: nearly all actives have a fitted effect of over 60% in size.
On the % scale 0 is the no-effect control and ±100 the full control effect; potency means the concentration at half of the fitted maximal effect.

Going from `NS(=O)(=O)c1ccc(CCNC(=O)CCCCCn2c(=O)[nH]c3ccccc3c2=O)cc1` to `O=C(CCCCCn1c(=O)[nH]c2ccccc2c1=O)NCCc1c[nH]c2ccccc12`, the “activity change, negative = inhibition” value falls from 2.15% to 1.93%.

Compared with `CCCCCn1c(CCCNC(=O)c2ccccc2OC)nc2ccccc21`, `COc1ccc(/C=C2/SC(=O)N(CCCCCC(=O)Nc3ccccc3C(=O)O)C2=S)cc1` is higher in “activity change, negative = inhibition” value: -3.99% for the first, -1.67% for the second.

Compared with `COc1ccc(C)cc1NC(=O)CCc1c(C)nn(-c2ccc(N3CCOCC3)nn2)c1C`, `Cc1ccc(C)c(CN2C(=O)c3ccccc3S(=O)c3ccc(C(=O)N4CCOCC4)cc32)c1` (stereo not given) is lower in “activity change, negative = inhibition” value: -3.54% for the first, -17.2% for the second.

First: CCOC(=O)c1ccc(NC(=O)Cn2c(=O)n(-c3ccc(C)cc3)c(=O)c3c2cnn3C)cc1
Second: CCCc1nn2c(=O)cc(COC(=O)c3ccc(NC(=O)COc4ccc(F)cc4)cc3)nc2s1
The “activity change, negative = inhibition” value of the first is lower: 1.17% for the first, 2.97% for the second.

First: O=C(Cc1ccccc1)Nc1cccc(C(=O)N/N=C/c2ccco2)c1
Second: O=C(O)CCC(=O)N(Cc1ccccc1)Cc1ccccc1
The “activity change, negative = inhibition” value of the first is higher: 2.24% for the first, -7.7% for the second.

First: O=C(Nc1ccccc1N1CCOCC1)c1csc2c1CCCC2
Second: CCn1cc(C(=O)NCc2ccccc2)c(=O)c2cc(S(=O)(=O)N3CCCCC3)ccc21
The “activity change, negative = inhibition” value of the first is lower: -5.36% for the first, 1.07% for the second.

Compared with `CCOC(=O)C1CCN(c2csc3ccc(C)cc3c2=O)CC1`, `CCOC(=O)c1c(NC(=O)/C=C/c2ccc(OC)cc2)sc2c1CCC(C)C2` (stereo not given) is higher in “activity change, negative = inhibition” value: -5.6% for the first, 2.9% for the second.

First: Cc1ccc(-c2nn(-c3cccc(F)c3)cc2CNCCc2ccncc2)o1
Second: CCc1nc2cccnc2n1-c1ccc(CC(=O)Nc2c(C)cccc2C)cc1
The “activity change, negative = inhibition” value of the first is lower: -22.6% for the first, -0.678% for the second.

First: O=C(CCCN1C(=O)/C(=C/c2cccs2)SC1=S)Nc1ccc(O)cc1
Second: Cc1c(Cl)cccc1NC(=O)CCS(=O)(=O)c1ccc2c(c1)oc(=O)n2C
The “activity change, negative = inhibition” value of the first is higher: -9.78% for the first, -35.2% for the second.

Compared with `CCOC(=O)c1c(NC(=O)COc2cc(C)ccc2C(C)C)sc(C)c1C`, `CCOC(=O)c1c(C(C#N)C#N)cc(C)nc1C` is higher in “activity change, negative = inhibition” value: -1.77% for the first, 2.77% for the second.

Compared with `CCCCOc1ccc(C(=O)N2CC(=O)Nc3ccc(Br)cc3C2c2ccc(F)cc2)cc1` (stereo not given), `O=C(c1ccc(Cl)cc1)n1nc(-c2cccnc2)nc1NCc1ccc(F)cc1` is lower in “activity change, negative = inhibition” value: 3.05% for the first, 1.24% for the second.

First: CCOC(=O)COc1nc(C)cc(C(F)(F)F)c1C#N
Second: CCOC(=O)CSc1ccccn1
The “activity change, negative = inhibition” value of the first is higher: 18% for the first, 2.94% for the second.

First: CCOc1ccc(N2C(=O)CN(c3cccc4ccccc34)C2=S)cc1
Second: CCOc1ccc(N2C(=O)CSC2=NC#N)cc1
The “activity change, negative = inhibition” value of the first is higher: -0.257% for the first, -3.07% for the second.

Compared with `COc1cccc(N(CC(=O)NCCSc2ccccn2)S(C)(=O)=O)c1`, `O=C(CSc1nccn1Cc1ccc(F)cc1)NCc1ccccc1` is higher in “activity change, negative = inhibition” value: 0.808% for the first, 1.52% for the second.

Compared with `CC(C)c1ccc(C2C(C#N)=C(N)Oc3c2oc(CO)cc3=O)cc1` (stereo not given), `C#CCOc1ccc(C2CC(=O)Nc3c2c(C)nn3-c2nc(C)cc(C)n2)cc1` (stereo not given) is lower in “activity change, negative = inhibition” value: 17.8% for the first, -14.6% for the second.

Going from `CCOC(=O)c1cc2c(=O)n3ccccc3nc2n(CC2CCCO2)c1=NC(=O)c1ccc(C(C)(C)C)cc1` (stereo not given) to `Cc1ccc(-c2c3c(=O)n(C)c(=O)n(C)c3cn2-c2ccccc2O)cc1`, the “activity change, negative = inhibition” value falls from 1.91% to -26.9%.

First: CCc1cc2c(-c3ccccc3)cc(=O)oc2c2c1OCN(Cc1ccc(C)cc1)C2
Second: C=CCNC(=O)/C(=C\c1cccc([N+](=O)[O-])c1)NC(=O)c1ccccc1
The “activity change, negative = inhibition” value of the first is higher: -3.03% for the first, -3.16% for the second.

Compared with `O=C1Cc2cc(S(=O)(=O)Nc3ccc(OC(F)(F)F)cc3)cc3c2N1CCC3`, `CN(C)c1cccc(C(=O)Nc2nc3ccc(S(=O)(=O)NC(C)(C)C)cc3s2)c1` is lower in “activity change, negative = inhibition” value: 5.73% for the first, -2.01% for the second.

Compared with `COc1ccc(-c2c3c(=O)n(C)c(=O)n(C)c3cn2NC(C)=O)cc1`, `C=CCN(CC=C)CCOc1ccccc1[N+](=O)[O-]` is lower in “activity change, negative = inhibition” value: 0% for the first, -4.88% for the second.

For `O=C(CCCCn1c(=O)[nH]c2ccccc2c1=O)NCc1ccc2c(c1)OCO2`, the Potency was 2.51 µM (active).
With `O=C(N/N=C/c1ccco1)c1csc2c1CCCC2` the Potency was 44.7 µM (active).
In the case of `Cc1ccc(-c2nn(-c3ccccc3)cc2/C=C2\SC(=S)N(CCCCCC(=O)O)C2=O)o1`, the Potency is reported as 12.6 µM (active).
With `Cc1ccc(-c2nn(-c3ccccc3)cc2CN(Cc2ccccc2)C(=O)CCC(=O)O)o1` the Potency was 7.94 µM (active).
With `CCOC(=O)c1cc(C)nc(S(C)(=O)=O)c1C#N` the Potency was 35.5 µM (active).
With `CCOc1ccc(N2C(=O)/C(=C/c3ccc(C)o3)N(C)C2=S)cc1` the Potency was 28.2 µM (active).
`COc1ccc(C=C(C#N)C#N)c(CSc2ccccn2)c1` was tested, and the Potency was 1 µM (active).
In the case of `CC(C)c1ccc(C2CC(=O)N3CN(C4CCCCC4)CSC3=C2C#N)cc1` (stereo not given), the Potency is reported as 6.31 µM (active).
`CN1c2ccc(C=O)c3c(C=O)ccc(c23)N(C)C1(C)C` was tested, and the Potency was 35.5 µM (active).
`Cc1ccc(-c2c3c(=O)n(C)c(=O)n(C)c3cn2-n2cnnc2)cc1` was tested, and the Potency was 39.8 µM (active).
`C=CCN(N=Nc1cccc([N+](=O)[O-])c1)c1cccc([N+](=O)[O-])c1` was tested, and the Potency was 20 µM (active).
`CCc1nc2cccnc2n1-c1ccc(C(=O)O)cc1` was tested, and the Potency was 44.7 µM (active).
